Results on 8 sequences are retold here after PMC7862700, “An all-to-all approach to the identification of sequence-specific readers for epigenetic DNA modifications on cytosine”.

Experiment in all cases: DAPPL (digital affinity profiling via proximity ligation, sequencing); 10 mM Tris-HCl pH 7.5, 50 mM NaCl, 1 mM DTT, 4% glycerol, room temperature, 30 min; GST-TFs on glutathione beads, 16-mer random dsDNA library, 0.1% formaldehyde crosslink after washing; high values mean tight binding
Holding throughout (settings): protein: recombinant; tags: N-terminal GST; dsDNA, one strand shown

The target in one test is T1, ERF (Homo sapiens, UniProt P50548 1-548).
T1 sequence: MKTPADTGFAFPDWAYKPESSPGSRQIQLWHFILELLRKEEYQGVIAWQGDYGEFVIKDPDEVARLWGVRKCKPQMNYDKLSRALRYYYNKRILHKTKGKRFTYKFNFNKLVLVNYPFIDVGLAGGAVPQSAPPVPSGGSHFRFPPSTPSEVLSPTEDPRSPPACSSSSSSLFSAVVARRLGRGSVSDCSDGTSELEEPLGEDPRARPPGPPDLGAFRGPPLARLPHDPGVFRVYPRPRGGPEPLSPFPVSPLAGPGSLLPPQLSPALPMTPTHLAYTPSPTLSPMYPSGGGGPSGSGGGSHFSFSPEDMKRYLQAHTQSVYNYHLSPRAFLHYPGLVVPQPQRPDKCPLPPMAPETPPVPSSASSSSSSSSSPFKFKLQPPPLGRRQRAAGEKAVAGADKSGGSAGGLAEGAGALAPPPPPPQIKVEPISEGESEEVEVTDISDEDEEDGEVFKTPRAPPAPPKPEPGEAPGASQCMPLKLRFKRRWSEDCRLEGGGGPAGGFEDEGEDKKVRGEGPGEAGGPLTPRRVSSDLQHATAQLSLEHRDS
Summed up: (§1)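 A tag-only sample was pooled with DNA-barcoded human transcription factors that had been expressed in yeast as GST fusions and captured on glutathione beads. The pools were incubated for 30 min at room temperature with 200 nmole of a random double-stranded 16-mer DNA library in Tris/NaCl/DTT/glycerol buffer, then washed, crosslinked with 0.1% formaldehyde, proximity-ligated (BsaI/T4 ligase, 1 h, 37 °C), PCR-amplified and sequenced on an Illumina NextSeq500. Binding signal is each hexamer's read frequency for a factor divided by its frequency for the tag-only sample.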

A further test addresses T2, ETV3L (Homo sapiens, UniProt Q6ZN32 1-361).
T2 sequence: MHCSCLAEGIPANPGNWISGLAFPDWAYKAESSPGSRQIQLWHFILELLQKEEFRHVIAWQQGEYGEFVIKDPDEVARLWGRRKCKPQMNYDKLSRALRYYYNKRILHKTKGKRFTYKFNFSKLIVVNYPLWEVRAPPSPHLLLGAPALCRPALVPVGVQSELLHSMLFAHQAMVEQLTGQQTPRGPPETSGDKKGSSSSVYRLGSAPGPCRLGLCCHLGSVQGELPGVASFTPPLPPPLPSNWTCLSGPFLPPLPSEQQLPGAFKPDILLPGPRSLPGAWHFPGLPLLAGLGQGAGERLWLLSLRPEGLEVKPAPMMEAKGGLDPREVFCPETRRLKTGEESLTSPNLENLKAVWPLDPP
In a few lines: as §1

For the next test, the target named is T3, ETS2 (Homo sapiens, UniProt P15036 1-469).
T3 sequence: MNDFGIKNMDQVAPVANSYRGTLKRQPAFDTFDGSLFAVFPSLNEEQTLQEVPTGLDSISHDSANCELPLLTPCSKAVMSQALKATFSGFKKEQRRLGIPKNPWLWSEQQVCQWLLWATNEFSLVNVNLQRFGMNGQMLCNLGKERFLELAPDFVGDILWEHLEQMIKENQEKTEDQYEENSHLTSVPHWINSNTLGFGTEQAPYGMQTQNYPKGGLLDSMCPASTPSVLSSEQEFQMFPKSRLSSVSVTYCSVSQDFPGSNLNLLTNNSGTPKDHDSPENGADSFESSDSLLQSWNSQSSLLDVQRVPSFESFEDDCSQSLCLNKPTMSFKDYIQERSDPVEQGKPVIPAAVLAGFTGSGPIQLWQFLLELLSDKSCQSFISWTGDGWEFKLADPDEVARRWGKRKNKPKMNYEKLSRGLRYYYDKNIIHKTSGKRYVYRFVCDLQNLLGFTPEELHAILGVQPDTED
In a few lines: as §1

Another test has as its target T4, SPDEF (Homo sapiens, UniProt O95238 1-335).
T4 sequence: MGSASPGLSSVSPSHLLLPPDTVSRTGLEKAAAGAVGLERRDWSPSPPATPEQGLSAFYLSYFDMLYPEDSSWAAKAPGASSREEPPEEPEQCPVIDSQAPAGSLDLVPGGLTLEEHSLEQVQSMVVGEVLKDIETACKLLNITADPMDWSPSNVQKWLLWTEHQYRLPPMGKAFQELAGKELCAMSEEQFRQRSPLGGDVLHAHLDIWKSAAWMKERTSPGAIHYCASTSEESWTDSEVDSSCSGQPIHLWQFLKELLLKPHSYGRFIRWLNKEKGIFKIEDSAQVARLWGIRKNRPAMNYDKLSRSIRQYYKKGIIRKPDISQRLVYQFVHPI
Summed up: as §1

A further test has as its target T5, ETV7 (Homo sapiens, UniProt Q9Y603 1-341).
T5 sequence: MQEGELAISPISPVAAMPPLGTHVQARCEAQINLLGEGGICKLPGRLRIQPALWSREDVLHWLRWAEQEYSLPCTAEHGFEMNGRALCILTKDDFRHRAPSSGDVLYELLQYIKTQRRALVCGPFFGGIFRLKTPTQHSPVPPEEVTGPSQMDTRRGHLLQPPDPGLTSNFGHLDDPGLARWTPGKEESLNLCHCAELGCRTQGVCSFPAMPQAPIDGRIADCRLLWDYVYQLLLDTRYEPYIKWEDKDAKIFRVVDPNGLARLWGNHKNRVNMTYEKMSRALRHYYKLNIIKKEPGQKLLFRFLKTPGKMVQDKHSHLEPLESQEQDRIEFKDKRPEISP
Summed up: as §1

A further test addresses T6, ELF5 (Homo sapiens, UniProt Q9UKW6-2 1-255).
T6 sequence: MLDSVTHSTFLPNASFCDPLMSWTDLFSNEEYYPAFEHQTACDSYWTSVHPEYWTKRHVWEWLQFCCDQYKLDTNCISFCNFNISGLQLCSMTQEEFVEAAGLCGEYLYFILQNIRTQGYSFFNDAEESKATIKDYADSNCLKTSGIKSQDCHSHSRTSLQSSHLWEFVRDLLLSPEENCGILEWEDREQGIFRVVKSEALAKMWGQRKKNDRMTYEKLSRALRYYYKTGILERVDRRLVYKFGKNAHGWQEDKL
In a few lines:
as §1

The next test has as its target T7, ETV3 (Homo sapiens, UniProt P41162-2 1-143).
T7 sequence: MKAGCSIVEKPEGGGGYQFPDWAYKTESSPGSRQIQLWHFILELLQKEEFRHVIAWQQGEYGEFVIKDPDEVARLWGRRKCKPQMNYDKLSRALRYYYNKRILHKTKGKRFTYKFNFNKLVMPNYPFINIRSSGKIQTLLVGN
Summed up: as §1

In the next test the target is ETV6 (Homo sapiens, UniProt P41212 1-452). In a few lines:
as §1

Chain of ETV6 (P41212 whole entry): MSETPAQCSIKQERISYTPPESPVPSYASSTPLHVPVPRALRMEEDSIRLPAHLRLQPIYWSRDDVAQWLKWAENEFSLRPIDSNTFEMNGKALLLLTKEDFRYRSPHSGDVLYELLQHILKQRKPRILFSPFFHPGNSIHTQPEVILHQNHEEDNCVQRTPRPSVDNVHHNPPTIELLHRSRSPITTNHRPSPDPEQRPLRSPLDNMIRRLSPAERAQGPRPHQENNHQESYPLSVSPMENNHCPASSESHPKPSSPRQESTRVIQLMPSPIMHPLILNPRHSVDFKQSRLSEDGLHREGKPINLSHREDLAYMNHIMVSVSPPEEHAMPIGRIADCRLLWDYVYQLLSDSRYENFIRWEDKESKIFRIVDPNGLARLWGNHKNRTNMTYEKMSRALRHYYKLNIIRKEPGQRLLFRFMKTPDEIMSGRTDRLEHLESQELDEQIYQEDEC

Consider CCGTCC, for which the binding signal with ERF is 1.51 fold enrichment (6-mer frequency, TF over GST control); with ETV3L it was 1.38 fold enrichment (6-mer frequency, TF over GST control); in the test with ETS2 it was 1.38 fold enrichment (6-mer frequency, TF over GST control); in the test with SPDEF, 1.55 fold enrichment (6-mer frequency, TF over GST control); with ETV7, 1.27 fold enrichment (6-mer frequency, TF over GST control); in the test with ELF5, 1.36 fold enrichment (6-mer frequency, TF over GST control). The binding signal in the test with ETV3 was 1.51 fold enrichment (6-mer frequency, TF over GST control); with ETV6, 1.29 fold enrichment (6-mer frequency, TF over GST control).
Regarding CGACTT, the binding signal is 1.62 fold enrichment (6-mer frequency, TF over GST control) with ERF; 1.62 fold enrichment (6-mer frequency, TF over GST control) with ETV3L; 1.76 fold enrichment (6-mer frequency, TF over GST control) with ETS2; 1.54 fold enrichment (6-mer frequency, TF over GST control) in the test with SPDEF; 1.53 fold enrichment (6-mer frequency, TF over GST control) with ETV7; 1.72 fold enrichment (6-mer frequency, TF over GST control) in the test with ELF5. Also, the binding signal with ETV3 was 1.78 fold enrichment (6-mer frequency, TF over GST control); with ETV6 it was 1.79 fold enrichment (6-mer frequency, TF over GST control).
As to CCTTAT, the binding signal in the test with ERF is 1.41 fold enrichment (6-mer frequency, TF over GST control); in the test with ETV3L, 1.46 fold enrichment (6-mer frequency, TF over GST control); with ETS2, 1.41 fold enrichment (6-mer frequency, TF over GST control); with SPDEF, 1.71 fold enrichment (6-mer frequency, TF over GST control); with ETV7 it was 1.49 fold enrichment (6-mer frequency, TF over GST control); with ELF5, 1.73 fold enrichment (6-mer frequency, TF over GST control). Further, the binding signal with ETV3 is 1.39 fold enrichment (6-mer frequency, TF over GST control); with ETV6, 1.42 fold enrichment (6-mer frequency, TF over GST control).
AACCGG: the binding signal with ERF is 1.42 fold enrichment (6-mer frequency, TF over GST control); with ETV3L, 1.43 fold enrichment (6-mer frequency, TF over GST control); with ETS2 it was 1.46 fold enrichment (6-mer frequency, TF over GST control); with SPDEF, 1.8 fold enrichment (6-mer frequency, TF over GST control); with ETV7, 1.36 fold enrichment (6-mer frequency, TF over GST control); with ELF5, 1.52 fold enrichment (6-mer frequency, TF over GST control). The binding signal in the test with ETV3 is 1.6 fold enrichment (6-mer frequency, TF over GST control); with ETV6, 1.5 fold enrichment (6-mer frequency, TF over GST control).
On to CTGATG, for which the binding signal is 1.48 fold enrichment (6-mer frequency, TF over GST control) in the test with ERF; 1.53 fold enrichment (6-mer frequency, TF over GST control) with ETV3L; 1.68 fold enrichment (6-mer frequency, TF over GST control) with ETS2; 1.5 fold enrichment (6-mer frequency, TF over GST control) with SPDEF; 1.64 fold enrichment (6-mer frequency, TF over GST control) with ETV7; 1.64 fold enrichment (6-mer frequency, TF over GST control) with ELF5. Moreover, the binding signal with ETV3 is 1.74 fold enrichment (6-mer frequency, TF over GST control); with ETV6, 1.72 fold enrichment (6-mer frequency, TF over GST control).
As for AGGAAG, the binding signal is 1.2 fold enrichment (6-mer frequency, TF over GST control) with ERF; 1.33 fold enrichment (6-mer frequency, TF over GST control) with ETV3L; 1.5 fold enrichment (6-mer frequency, TF over GST control) with ETS2; 1.15 fold enrichment (6-mer frequency, TF over GST control) in the test with SPDEF; 1.23 fold enrichment (6-mer frequency, TF over GST control) with ETV7; 2.03 fold enrichment (6-mer frequency, TF over GST control) with ELF5. Also, the binding signal in the test with ETV3 was 1.54 fold enrichment (6-mer frequency, TF over GST control); with ETV6, 1.71 fold enrichment (6-mer frequency, TF over GST control).
For CCGCAC, the binding signal with ERF is 1.46 fold enrichment (6-mer frequency, TF over GST control); in the test with ETV3L, 1.55 fold enrichment (6-mer frequency, TF over GST control); with ETS2, 1.47 fold enrichment (6-mer frequency, TF over GST control); in the test with SPDEF it was 1.46 fold enrichment (6-mer frequency, TF over GST control); with ETV7, 1.4 fold enrichment (6-mer frequency, TF over GST control); with ELF5, 1.59 fold enrichment (6-mer frequency, TF over GST control). The binding signal in the test with ETV3 was 1.61 fold enrichment (6-mer frequency, TF over GST control); with ETV6, 1.56 fold enrichment (6-mer frequency, TF over GST control).
GTATTC: the binding signal in the test with ERF is 1.29 fold enrichment (6-mer frequency, TF over GST control); in the test with ETV3L it was 1.25 fold enrichment (6-mer frequency, TF over GST control); in the test with ETS2, 1.33 fold enrichment (6-mer frequency, TF over GST control); with SPDEF, 1.21 fold enrichment (6-mer frequency, TF over GST control); with ETV7, 1.34 fold enrichment (6-mer frequency, TF over GST control); with ELF5 it was 1.31 fold enrichment (6-mer frequency, TF over GST control). The binding signal in the test with ETV3 was 1.34 fold enrichment (6-mer frequency, TF over GST control); with ETV6, 1.28 fold enrichment (6-mer frequency, TF over GST control).
